Experimental data reported in the supplement of paper PMC10646978.
± gives the standard deviation.

Columns and labels:
Settings in all cases: modulator concentration 10 µM
[1] = tested on: RAW-Dual (murine macrophage reporter line); experiment: NF-kB reporter (SEAP) activity fold change vs agonist alone; higher = enhanced NF-kB activity
Outline: (§1)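 In 384-well plates holding 50 000 RAW-Dual murine macrophage reporter cells per well, compound at 10 μM final was pre-incubated for 1 hour at 37 °C, after which a PRR agonist was added overnight. Supernatant SEAP read with QUANTI-Blue at 620 nm absorbance reported NF-κB, and Lucia luciferase read with QUANTI-Luc luminescence reported IRF. Fold change values come from dividing each reporter signal by the mean of agonist-only control wells on the same plate, averaged over replicate plates with propagated errors.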

[2] = tested on: RAW-Dual (murine macrophage reporter line); experiment: IRF reporter (Lucia luciferase) activity fold change vs agonist alone; higher = enhanced IRF activity
Outline: as §1

[3] = tested on: RAW-Dual (murine macrophage reporter line); experiment: viability score (confluency relative to resting cells, overnight) (fraction); higher = more viable, active = viable (0.7 or more)
Outline: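 RAW-Dual macrophages in 384-well plates were exposed overnight to compound at 10 μM final. Confluency was imaged with IncuCyte, and two confluency masks were generated with IncuCyte software over all imaged wells. The viability score is confluency expressed relative to resting cells. Compounds were called viable if both masks exceeded 70% of resting cells.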

[4] = agonist: CpG ODN 1826 0.5 ug/mL

Row | Compound | NF-kB reporter [1, 4] | NF-kB reporter ([1]; agonist: LPS 0.1 ug/mL) | NF-kB reporter ([1]; agonist: MPLA […]) | IRF reporter ([2]; agonist: 3'3'-cGAMP 10 ug/mL) | IRF reporter ([2]; agonist: LPS 0.1 ug/mL) | IRF reporter ([2]; agonist: MPLA […]) | viability score [3]
1 | CCc1ccccc1N(CC(=O)Nc1ccc(Cl)cc1C)S(C)(=O)=O | 0.842 ± 0.087 | 1.05 ± 0.068 | 0.893 ± 0.047 | 0.88 ± 0.12 | 1.08 ± 0.14 | 0.876 ± 0.18 | 1 (active)
2 | CC1=C(C(=O)N2CCOCC2)C(c2cccs2)NC(=O)N1 (configuration not stated) | 1.12 ± 0.18 | 0.973 ± 0.1 | 0.965 ± 0.076 | 0.933 ± 0.047 | 1.07 ± 0.11 | 1.17 ± 0.14 | 0.986 (active)
3 | CC(C)(O)CNC(=O)c1cccc([N+](=O)[O-])c1 | 0.928 ± 0.074 | 0.96 ± 0.11 | 0.954 ± 0.058 | 0.811 ± 0.12 | 0.971 ± 0.15 | 0.979 ± 0.23 | 0.995 (active)
4 | O=C(C=Cc1ccccc1)NC(NC(=S)Nc1ccc(Cl)cc1)C(Cl)(Cl)Cl (configuration not stated) | 1.16 ± 0.11 | 0.783 ± 0.11 | 5.38 ± 0.2 | 0.404 ± 0.07 | 0.804 ± 0.036 | 1.74 ± 0.19 | 0.166 (inactive)
5 | COC(=O)Nc1nc2cc(C(=O)c3ccccc3)ccc2[nH]1 | 1.96 ± 0.28 | 1.23 ± 0.23 | 1.31 ± 0.13 | 0.093 ± 0.0033 | 1.04 ± 0.19 | 1.6 ± 0.22 | 0.661 (inactive)
6 | Cc1ccc(S(=O)(=O)Nc2cc(-c3c(O)ccc4ccccc34)c(O)c3ccccc23)cc1 | 0.941 ± 0.073 | 0.994 ± 0.076 | 1.16 ± 0.11 | 0.337 ± 0.015 | 0.808 ± 0.047 | 0.611 ± 0.075 | 0.956 (active)
7 | CC1(C)CC(=O)c2c(nc3ccc(Br)cc3c2N)C1.Cl | 0.513 ± 0.035 | 1.08 ± 0.067 | 0.883 ± 0.053 | 0.771 ± 0.036 | 1.07 ± 0.12 | 1.11 ± 0.11 | 0.995 (active)
8 | Cn1c2c(c3ccccc31)CCCC2NC=O (configuration not stated) | 0.787 ± 0.061 | 0.931 ± 0.06 | 1.03 ± 0.09 | 0.93 ± 0.042 | 1.36 ± 0.082 | 1.44 ± 0.14 | 1 (active)
9 | O=S(=O)(Cc1cccc(F)c1)N1C2CCC1CC(Oc1cccnc1)C2 (configuration not stated) | 1.18 ± 0.07 | 1.1 ± 0.099 | 1.04 ± 0.054 | 0.986 ± 0.04 | 1.06 ± 0.052 | 1.04 ± 0.1 | 1 (active)
10 | O=C(c1ccc2ccccc2n1)N1CCc2ncncc2C1 | 1.08 ± 0.054 | 1.04 ± 0.083 | 0.862 ± 0.044 | 0.956 ± 0.063 | 1.09 ± 0.18 | 1.11 ± 0.27 | 1.01 (active)
11 | O=C1C=C(c2c(O)ccc3ccccc23)c2ccccc2C1=O | 1.19 ± 0.21 | 0.399 ± 0.055 | 1.66 ± 0.19 | 0.0196 ± 0.0013 | 1.44 ± 0.18 | 0.656 ± 0.074 | 0.556 (inactive)
12 | O=C(CSc1nnnn1-c1ccccc1)NC12CC3CC(CC(C3)C1)C2 | 1.01 ± 0.09 | 0.967 ± 0.053 | 0.943 ± 0.059 | 0.96 ± 0.054 | 1.12 ± 0.24 | 0.933 ± 0.058 | 1.02 (active)
13 | OCC(S)CS (configuration not stated) | 0.949 ± 0.072 | 0.909 ± 0.059 | 0.988 ± 0.023 | 0.336 ± 0.034 | 0.84 ± 0.07 | 0.912 ± 0.081 | 0.994 (active)
14 | Cc1c(C(=O)OC(C)C)sc(NC(=O)C(C)(C)C)c1C(=O)OC(C)C | 0.823 ± 0.081 | 0.908 ± 0.044 | 1.09 ± 0.099 | 1 ± 0.06 | 1.56 ± 0.095 | 1.77 ± 0.16 | 0.985 (active)
15 | Cc1nnc(C(C)C)n1C1CC2CCC(C1)N2CC[C@H](NC(=O)C1CCC(F)(F)CC1)c1ccccc1 (some centres not stated) | 0.928 ± 0.07 | 1.05 ± 0.069 | 1.03 ± 0.051 | 1.08 ± 0.2 | 0.973 ± 0.087 | 1.03 ± 0.11 | 1 (active)
16 | CCOC(=O)C1=C(C)NC2=C(C(=O)CC(C)(C)C2)C1c1ccccc1Br (configuration not stated) | 0.993 ± 0.096 | 1.07 ± 0.059 | 0.934 ± 0.056 | 0.898 ± 0.022 | 1.32 ± 0.19 | 0.975 ± 0.2 | 1.02 (active)
17 | CCn1ccc(C(=O)N2CCN(c3cc(C(F)(F)F)nc(C)n3)CC2)n1 | 1.27 ± 0.098 | 1.07 ± 0.092 | 1.01 ± 0.05 | 0.637 ± 0.028 | 0.744 ± 0.035 | 0.839 ± 0.11 | 1 (active)
18 | CCOC(=O)c1ccccc1NC(=O)CN(c1cc(C)ccc1OC)S(C)(=O)=O | 1.05 ± 0.097 | 1.03 ± 0.068 | 0.994 ± 0.047 | 1.01 ± 0.21 | 1.05 ± 0.11 | 1 ± 0.2 | 1 (active)
19 | CCOc1ccc(CN2CCN(c3cc(C)nc4c5c(C)cc(C)nc5nn34)CC2)cc1 | 0.944 ± 0.08 | 1.04 ± 0.077 | 1.02 ± 0.022 | 1.05 ± 0.1 | 1 ± 0.14 | 0.96 ± 0.26 | 1 (active)
20 | NCC(O)(c1ccc(Cl)cc1)c1ccc(Cl)cc1 | 0.85 ± 0.14 | 1.12 ± 0.12 | 1.03 ± 0.11 | 1.01 ± 0.036 | 1.32 ± 0.25 | 1.41 ± 0.22 | 0.996 (active)
21 | CCN(CC)C(=S)SSC(=S)N(CC)CC | 1.2 ± 0.097 | 0.633 ± 0.041 | 2.07 ± 0.22 | 2.71 ± 0.29 | 0.201 ± 0.025 | 0.114 ± 0.018 | 0.461 (inactive)
22 | Cl.O=S(=O)(c1cccc2cnccc12)N1CCCNCC1 | 0.76 ± 0.1 | 1.01 ± 0.27 | 1.06 ± 0.06 | 0.825 ± 0.033 | 0.85 ± 0.15 | 0.558 ± 0.083 | 0.992 (active)
23 | CC(C)(C)c1cc(C(=O)Oc2cccc3cccnc23)cc(C(C)(C)C)c1 | 0.895 ± 0.05 | 0.976 ± 0.06 | 0.923 ± 0.064 | 0.938 ± 0.034 | 1.25 ± 0.097 | 1.23 ± 0.12 | 1 (active)
24 | CN(C)c1ncc(NC(=O)c2ccc(Oc3ncccn3)cc2)c(N(C)C)n1 | 0.856 ± 0.086 | 0.953 ± 0.075 | 0.849 ± 0.065 | 0.991 ± 0.053 | 1.2 ± 0.083 | 1.08 ± 0.14 | 0.985 (active)
25 | CCOc1cccc2sc(=NC(=O)c3ccc(S(=O)(=O)N4CCOCC4)cc3)n(C)c12 | 0.991 ± 0.31 | 1.14 ± 0.16 | 0.989 ± 0.13 | 0.97 ± 0.025 | 1.06 ± 0.14 | 1.27 ± 0.15 | 0.995 (active)
26 | O=C(Nc1ccc(Cl)cc1)C(Sc1ccccc1)c1ccccc1 (configuration not stated) | 0.994 ± 0.11 | 1.02 ± 0.1 | 0.926 ± 0.065 | 0.989 ± 0.037 | 1.38 ± 0.26 | 1 ± 0.081 | 1.02 (active)
